This note sets out measurements from PubChem BioAssay (NCATS).

Structures are written as SMILES. Records with an inconclusive call do not appear. Where a call stands in place of a potency, no number is given. Active and inactive are the calls of the source. Calls follow the shape of the dose curve; as a rule, active = well fitted curve in the direction sought with a large enough effect; inconclusive = small, poorly fitted or top-dose-only effect, or another doubt; inactive = no such curve, though single readings can be large; an effect the other way counts as inactive or inconclusive.

A short description of test [1]: qHTS for Inhibitors of Ubiquitin-specific Protease USP2a Using CHOP2 as the Reporter: K633 Counterscreen (AID 652168). Also: series mostly up to about 57 µM. The procedure, abridged:
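Cell-free interference counterscreen without USP2a: compounds pinned into enzyme-free buffer (20 mM Tris pH 8, 2 mM beta-mercaptoethanol, 0.05% Chaps), then DiUb K48-4IQF substrate added (100 nM stock); fluorescence read kinetically, Ex 525/Em 598.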
In general terms: In qHTS, concentration-response curves come from the screen itself.

Test [2] in a line: qHTS for Inhibitors of Ubiquitin-specific Protease USP2a Using CHOP2 as the Reporter: Cytotox Assay (AID 652170). Also: nearly all actives have a fitted effect of over 70% in size. Also: potency is read from the fitted curve at half-maximal effect. The procedure, abridged: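 HCT116 human colon cancer cells, 600 per well in DMEM with 10% FBS, exposed to compounds for 72 hr at 37 deg C. ATP measured by CellTiter-Glo luminescence, normalized to DMSO cells and no-cell background.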
The target in test [3] is Ubiquitin carboxyl-terminal hydrolase 2 (Homo sapiens) (UniProt O75604). As to the kind of experiment: qHTS for Inhibitors of Ubiquitin-specific Protease USP2a Using CHOP2 as the Reporter: K484 Substrate (AID 652173).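 Also: cleavage of internally quenched K48 di-ubiquitin substrate measured as rising fluorescence over time; nearly all actives have a fitted effect of over 70% in size.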 Also: potency is read from the fitted curve at half-maximal effect. In short, it runs like this: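 USP2 (dispensed at 5 nM) was pinned with compounds, then DiUb K48 internally quenched fluorescent substrate (dispensed at 100 nM) was added. The buffer was 20 mM Tris pH 8, 2 mM beta-mercaptoethanol and 0.05% CHAPS. Cleavage was read kinetically as rising fluorescence, Ex 525/Em 598.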
Ubiquitin carboxyl-terminal hydrolase 2 (Homo sapiens), sequence (O75604 whole entry, looked up): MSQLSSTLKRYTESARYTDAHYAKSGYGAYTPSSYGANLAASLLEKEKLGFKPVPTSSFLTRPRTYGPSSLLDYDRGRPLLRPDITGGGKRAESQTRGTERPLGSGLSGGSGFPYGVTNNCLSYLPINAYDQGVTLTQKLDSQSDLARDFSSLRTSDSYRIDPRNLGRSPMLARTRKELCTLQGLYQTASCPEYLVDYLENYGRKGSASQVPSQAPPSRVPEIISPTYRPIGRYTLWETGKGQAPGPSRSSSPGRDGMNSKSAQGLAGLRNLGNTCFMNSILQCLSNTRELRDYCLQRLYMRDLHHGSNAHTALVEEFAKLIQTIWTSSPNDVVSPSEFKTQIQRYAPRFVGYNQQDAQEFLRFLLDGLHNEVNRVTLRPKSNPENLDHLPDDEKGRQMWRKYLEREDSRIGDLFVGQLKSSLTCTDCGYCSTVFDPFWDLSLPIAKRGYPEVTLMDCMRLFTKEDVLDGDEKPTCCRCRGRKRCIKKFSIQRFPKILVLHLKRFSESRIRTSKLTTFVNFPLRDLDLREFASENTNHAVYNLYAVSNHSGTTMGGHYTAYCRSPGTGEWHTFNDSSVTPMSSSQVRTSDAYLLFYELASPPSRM

Take `O=C(Nc1nc(-c2ccc(F)cc2)cs1)c1ccncc1NS(=O)(=O)c1ccccc1Cl`: the compound was called inactive in test [1]. Moreover, the Potency entry in test [2] was “inactive”. In test [3], the Potency was 3.06 µM (active).

As to `Cc1ccc(S(=O)(=O)Nc2cnccc2C(=O)Nc2nc(-c3cccc(Cl)c3)cs2)cc1`, in test [1], the result was inactive. The Potency in test [2] is 23.5 µM (active); in test [3], 2.17 µM (active).

For the compound `CCN(CC)C(=O)C1CCC(C(=O)Nc2ccc([S+](=O)([O-])Nc3nccs3)cc2)CC1` (centres undefined), in test [1], the call was inactive. For the same compound, the Potency result in test [2] and in test [3] was “inactive” each time.

In the case of `COc1ccc(S(=O)(=O)Nc2cnccc2C(=O)Nc2nc(-c3ccccc3)cs2)cc1`, the outcome in test [1] was inactive. Further, the Potency result in test [2] is “inactive”. In addition, in test [3], the Potency was 3.85 µM (active).

As to `O=C(Nc1ccc(S(=O)(=O)Nc2ncc(-c3ccccc3)s2)cc1)c1ccc2ccccc2c1`, the result in test [1] was inactive. The Potency entry in test [2] is “inactive”. In addition, the Potency in test [3] was 3.06 µM (active).

On to `O=C(Nc1nc(-c2ccccc2)cs1)c1ccncc1NS(=O)(=O)c1ccc2ccccc2c1`, for which the result in test [1] was inactive. For the same compound, the Potency in test [3] is 1.37 µM (active).

Take `O=C(Nc1nc(-c2ccc(F)cc2)cs1)c1ccncc1NS(=O)(=O)c1ccc(F)cc1`: in test [1], the result was inactive. Moreover, the Potency result in test [2] was “inactive”. Besides, in test [3], the Potency was 4.85 µM (active).

For the compound `N#Cc1cnc(NS(=O)(=O)c2ccc(NC(=O)Cc3ccc(F)c(Cl)c3)cc2)s1`, the compound was called inactive in test [1]. For the same compound, the Potency entry in test [2] is “inactive”. Also, in test [3], the Potency was 15.3 µM (active).

Regarding `Cc1ccc(S(=O)(=O)Nc2ccc(OC(F)(F)F)cc2C(=O)Nc2nc(-c3ccccc3)cs2)cc1`, the Potency is 5.9 µM (active) in test [2] and 2.43 µM (active) in test [3].

For the compound `O=C(Nc1ccc(S(=O)(=O)Nc2nccs2)cc1)c1ccc2ccccc2c1`, the Potency result in test [2] was “inactive”. For the same compound, the Potency in test [3] was 2.73 µM (active).

Regarding `Cc1ccc(-c2cc(C(=O)Nc3ccc(C(N)=O)cc3)c3ccccc3n2)cc1C`, in test [1], the compound was classed as inactive. For the same compound, in test [3], the Potency is 21.7 µM (active).

Consider `Cc1ccc(S(=O)(=O)Nc2ccccc2Nc2nc(-c3ccccc3)cs2)cc1`, for which, in test [2], the Potency entry is “inactive”. In addition, in test [3], the Potency is 3.85 µM (active).

As to `COC(=O)C1=CC[C@H](c2ccc(C)cc2)N(S(=O)(=O)c2ccc(C)cc2)[C@@H]1c1ccc(C(C)(C)C)cc1`, the Potency result in test [2] is “inactive”.

Turning to `Cc1cccc(S(=O)(=O)Nc2cnccc2C(=O)Nc2nc(-c3ccccc3)cs2)c1`, the compound was classed as inactive in test [1]. In test [3], the Potency is 2.73 µM (active).

`Cc1ccc(-c2cc(C(=O)Nc3ccncc3)c3ccccc3n2)cc1C`: the Potency in test [2] is 18.7 µM (active); in test [3] it was 13.7 µM (active).

Take `O=C(C[C@H]1CC[C@@H](C(=O)Nc2ccc(S(=O)(=O)Nc3nccs3)cc2)C1)c1ccccc1`: in test [2], the Potency result was “inactive”. Also, the Potency in test [3] is 19.3 µM (active).

`O=S(=O)(Nc1nccs1)c1ccc(Nc2nc(-c3ccc(-c4ccccc4)cc3)cs2)cc1`: the Potency entry in test [2] was “inactive”. Moreover, the Potency in test [3] was 1.93 µM (active).

`Cc1ccc(-c2cc(C(=O)Nc3ccc(C#N)cc3)c3ccccc3n2)cc1C`: the Potency in test [3] was 12.2 µM (active).

As for `O=C(Nc1ccc(C(=O)Nc2nccs2)cc1)c1ccc2ccccc2c1`, in test [2], the Potency result is “inactive”. Besides, the Potency in test [3] is 3.85 µM (active).

With `Cc1ccc(S(=O)(=O)Nc2cnccc2C(=O)Nc2nc(-c3ccc(C)c(C)c3)cs2)cc1`, in test [1], the call was inactive. Moreover, the Potency in test [3] was 2.73 µM (active).

As for `CCCCC1CCC(C(=O)Nc2ccc(S(=O)(=O)Nc3cc(C)on3)cc2)CC1` (centres undefined), the Potency result in test [2] was “inactive”. Moreover, the Potency in test [3] is 12.2 µM (active).

As for `Cc1ccc(S(=O)(=O)Nc2cnccc2C(=O)Nc2cccc3ccccc23)cc1`, in test [1], the call was inactive. Further, the Potency in test [3] is 7.69 µM (active).

Regarding `Cc1ccc(NC(=O)c2cc(-c3ccc(C)c(C)c3)nc3ccccc23)cc1`, the Potency result in test [2] was “inactive”.

`Cc1ccc(-c2cc(C(=O)Nc3ccc(S(C)(=O)=O)cc3)c3ccccc3n2)cc1C`: the Potency entry in test [2] was “inactive”. Further, in test [3], the Potency was 6.85 µM (active).

Turning to `Cc1ccc(S(=O)(=O)Nc2cnccc2C(=O)Nc2nc(-c3ccccc3Cl)cs2)cc1`, in test [1], the result was inactive. In addition, the Potency in test [3] is 1.72 µM (active).

For `Cc1ccc(-c2cc(C(=O)Nc3ccc(S(=O)(=O)Nc4ccccn4)cc3)c3ccccc3n2)cc1C`, the Potency entry in test [2] is “inactive”. In test [3], the Potency was 4.32 µM (active).

As to `Cc1ccc(-c2cc(C(=O)Nc3ccc(S(=O)(=O)Nc4cccnc4)cc3)c3ccccc3n2)cc1C`, the Potency result in test [2] is “inactive”. Further, in test [3], the Potency is 6.85 µM (active).

`Cc1ccc(-c2cc(C(=O)Nc3ccc4[nH]ccc4c3)c3ccccc3n2)cc1C`: the Potency result in test [2] was “inactive”. Further, the Potency in test [3] is 8.63 µM (active).

As to `Cc1ccc(S(=O)(=O)Nc2ncccc2C(=O)Nc2nc(-c3ccccc3)cs2)cc1`, the outcome in test [1] was inactive. In test [3], the Potency was 3.43 µM (active).

With `Cc1ccc(S(=O)(=O)Nc2ccc(Cl)c(C(=O)Nc3nc(-c4ccccc4)cs3)c2)cc1`, in test [2], the Potency result was “inactive”. Moreover, the Potency in test [3] was 2.43 µM (active).

Turning to `Cc1ccc(S(=O)(=O)Nc2cnccc2C(=O)Nc2nc(-c3cc(Br)cs3)cs2)cc1`, in test [1], the compound was called inactive. Further, the Potency in test [3] is 2.17 µM (active).

As to `CNS(=O)(=O)c1ccc(NC(=O)c2cc(-c3ccc(C)c(C)c3)nc3ccccc23)cc1`, the Potency entry in test [2] is “inactive”. Moreover, the Potency in test [3] is 4.85 µM (active).

On to `Cc1ccc(-c2cc(C(=O)Nc3ccc4ccccc4c3)c3ccccc3n2)cc1C`, for which, in test [2], the Potency result was “inactive”. In addition, the Potency in test [3] was 19.3 µM (active).

In the case of `Cc1ccc(S(=O)(=O)Nc2ccccc2C(=O)Nc2cnc(-c3ccccc3)cn2)cc1`, the results for the Potency in test [2] and in test [3] were 16.6 µM (active) and 3.43 µM (active), respectively.

For `Cc1ccc(-c2cc(C(=O)Nc3ccc(S(=O)(=O)Nc4ccncc4)cc3)c3ccccc3n2)cc1C`, the Potency result in test [2] is “inactive”. The Potency in test [3] was 9.68 µM (active).
